Screening data as filed in PubChem BioAssay.
Most compounds without a hit are left out; they make up all but 5.2% or so of the library.
Tau fluor cs: counter-screen for tau fibril formation inhibitors; tau K18 P301L Alexa594 fluorescence, heparin fibrillization; Potency, µM (titrated, usually from 57.7 µM), without a hit: at the top dose activity change, negative = decrease; 280,000 compounds, 0.93% hits; note: potency is the fitted concentration of half-maximal effect; nearly all actives have a fitted effect of over 55% in size
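Human tau K18 P301L (15 uM unlabeled, 0.24 uM Alexa 594-labeled) in 100 mM sodium acetate pH 7 with 20 uM heparin, 6 hr at 37 C. ThT 30 uM added, 1 hr ambient; Alexa 594 FP and total fluorescence read at 555/632 nm.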
Tau fibril ThT: inhibitors of human tau fibril formation, thioflavin T binding. Potency, µM (highest dose often 57.4 µM), without a hit: top-dose activity, negative = inhibition, most hits filed as inhibitors. 270,000 compounds, 2.1% hits. P10636. recombinant tau K18 P301L, heparin-induced fibrillization, ThT fluorescence; note: potency is the fitted concentration of half-maximal effect; nearly all actives have a fitted effect of over 55% in size
Target sequence (P10636 561-689 P618L limits assumed): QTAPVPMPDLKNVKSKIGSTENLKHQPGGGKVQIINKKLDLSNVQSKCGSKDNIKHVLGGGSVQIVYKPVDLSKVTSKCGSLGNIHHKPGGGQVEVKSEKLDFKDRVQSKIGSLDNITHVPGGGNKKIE
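Using a mix of unlabeled (15 uM) and Alexa 594-labeled (0.24 uM) tau K18 P301L, heparin-triggered fibrillization over 6 hr at 37 C was scored by ThT fluorescence.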
Tau fibril FP: tau fibrillization inhibition (FP). P10636. K18 P301L tau heparin fibrillization, Alexa594 FP, 6 h. Potency, µM (doses to about 57.7 µM), for the others: top-dose activity, negative = inhibition, actives largely listed as inhibitors. 280,000 compounds, 0.39% hits; note: potency is the fitted concentration of half-maximal effect; nearly all actives have a fitted effect of over 55% in size
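Read-out: fluorescence polarization of Alexa 594-labeled tau (0.24 uM), 555 nm excitation, 632 nm emission. Mixtures held 15 uM unlabeled K18 P301L, compound and 20 uM heparin, pH 7 acetate buffer, incubated 6 hr at 37 C.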
Sfp inh: inhibitors of Bacillus subtilis Sfp phosphopantetheinyl transferase | Q9F4F7 | Biochemical Sfp PPTase activity, qHTS | Potency, µM, without a hit: largest response in the series, negative = inhibition, actives largely listed as inhibitors | 310,000 compounds, 3.5% hits | AID 1490;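 note: the enzyme is Sfp with the accession as filed and its product quenches rhodamine fluorescence; potency is the fitted concentration of half-maximal effect; 0% = enzyme reaction without inhibitor and -100% = no enzyme wells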
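With Hepes-Na pH 7.6 buffer containing 10 mM MgCl2, Sfp (15 nM) modified BHQ-2-YbbR (12.5 uM) using rhodamine-CoA (5 uM). Two reads 30 minutes apart at 525/598 nm yielded each well's rate.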
FBPA coupling cs: coupling enzyme interference in Giardia aldolase counter-screen; 290,000 compounds, 0.67% hits; activity change, negative = inhibition, % at 58.2 µM, hits read low; AID 2472; coupling enzyme system counterscreen, AmpLite Red fluorescence; in the data active = activity change below about -30%
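Fluorescence at 525 nm excitation and 598 nm emission measured inhibition of the coupled detection system without aldolase. Compounds (at 57.5 uM final) were preincubated 10 min at room temperature with coupling enzyme reagent before a 20 min substrate/AmpLite Red step.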
Active calls of the source: *; u = inconclusive; x = no result shown; [ ] = remark or other dose. Unless noted, calls come from the whole dose curve; as a rule, active = well fitted curve in the direction sought with a large enough effect; inconclusive = small, poorly fitted or top-dose-only effect, or another doubt; inactive = no such curve, though single readings can be large; an effect the other way counts as inactive or inconclusive. Unless noted, % is set by controls: 0 for no effect and ±100 for the full control effect.

SMILES	Tau fluor cs	Tau fibril ThT	Tau fibril FP	Sfp inh	FBPA coupling cs
CC[C@]1(O)CC2CN(CCc3c([nH]c4ccccc34)[C@@](C(=O)OC)(c3cc4c(cc3OC)N(C)[C@H]3[C@@](O)(C(=O)OC)[C@H](OC(C)=O)[C@]5(CC)C=CCN6CC[C@]43[C@@H]65)C2)C1 (stereo partly drawn)	x	x	x	-27%	x
CC(=O)OCC(NC(=O)C1CCCN1C(=O)OC(C)(C)C)C1OC(n2cc(F)c(=O)[nH]c2=O)C(OC(C)=O)C1OC(C)=O (stereo not drawn)	x	x	x	8%	4
O=C(NC(Cc1ccccc1)C(=O)O)/C(=C\c1ccco1)NC(=O)c1ccccc1Br (stereo not drawn)	-1%	-17%	4%	50µM*	-11
O=C(Nc1ccc(Cc2ccncc2)cc1)c1ccc(Cl)c([N+](=O)[O-])c1	6%	13%	-1%	12%	-36*
CCCCCCCCCCCCCCC[C@@H](O)[C@H](CO)NC(C)=O	1%	-1%	0%	29%	2
CNC(=O)[C@H](C)[C@H]1C[C@]1(C)[C@H](NC(=O)OCc1ccccc1)c1ccccc1	-9%	-11%	-3%	16%	3
COc1ccc(C2=NN(C(=O)CSc3nnc(-c4ccccc4F)o3)C(c3ccco3)C2)cc1 (stereo not drawn)	-26%	-19%	-1%	-12%	1
O=C1CS/C(=N/N=C/c2c[nH]c3ccccc23)N1	-6%	x	1%	6%	0
COCCNCC(=O)Nc1ccccc1Sc1ccccc1	2%	9%	5%	56µM*	1
Cc1ccc(Cl)c(OCCCCN(C)Cc2ccccc2)c1	-6%	-9%	5%	-12%	0
O=C1/C(=C/c2cccs2)SC(=S)N1c1cccc(O)c1	20µM*[quencher]	20µM*	-11%	3%	2
COc1ccccc1C(=O)NCc1ccc2c(c1)CCN2C(=O)c1ccncc1	-3%	-2%	-6%	x	x
O=C(N/N=C/c1ccc(N2CCCC2)c([N+](=O)[O-])c1)c1cccnc1	-24%	14µM*	5%	-3%	4
Cc1ccccc1NC(=S)C1=C(O)c2sccc2N(C)S1(=O)=O	-11%	u	-3%	56µM*	6
COc1ccc(OCC(=O)OCc2cc(=O)n3nc(C4CC4)sc3n2)cc1	-7%	-11%	-7%	x	x
O=C(Nc1nc2ccccc2s1)c1cc(-c2ccco2)nc2ccccc12	-29%	u	-3%	45µM*	-1
Cc1cccc(-n2c(-c3csc(C)c3)n[nH]c2=S)c1	-5%	-9%	1%	4%	-2
CCC(N)(C(=O)O)c1ccc(C(=O)O)cc1 (stereo not drawn)	-6%	-2%	-1%	79µM*	x
S=c1nc(Cc2ccccc2)[nH]c2ccccc12	x	x	x	29%	0
Cc1nc(-c2ccccc2)sc1-c1ccc(SCC(=O)Nc2ccc(F)cc2F)nn1	-20%	2%	-14%	x	x
S=C(c1ccc(-c2cccc(Cl)c2)o1)N1CCCCC1	-24%	u	-6%	-43%	0
Cc1ccc(NC(=O)c2sc(=S)n(-c3cc(C)ccc3F)c2N)cc1	-10%	-8%	-5%	50µM*	-11
Oc1ccccc1-c1nnc(-c2ccc(C(F)(F)F)cc2)o1	-8%	-10%	-1%	11%	3
Nc1nc(SCC(=O)c2ccc(Oc3ccccc3)cc2)n[nH]1	-11%	-12%	1%	50µM*	0
COc1ccc(/C=C/c2ccccc2)cc1C1C2C=CCCC2(C)C(=O)N1Cc1ccccc1 (stereo not drawn)	x	x	x	u	0
SMILES	Tau fluor cs	Tau fibril ThT	Tau fibril FP	Sfp inh	FBPA coupling cs
O=C(O)CCCN1C(=O)/C(=C/C=C/c2ccco2)SC1=S	1%	3.2µM*	u	-12%	3
COc1cccc(NC(=O)c2sc3nc(C)c(C(=O)Nc4ccc(C)cc4C)c(-c4ccco4)c3c2N)c1	-28%	u	-15%	x	x
Cc1ccc(S(=O)(=O)Oc2cccc(/C=N/Nc3ccc(C(=O)O)cc3)c2)cc1	u	-23%	7%	13%	-41*
Cc1cc(/C=N/Nc2ncnc(N)c2[N+](=O)[O-])c(C)n1-c1ccccc1	-12%	u	5%	u	2
CC(=O)N1CCc2cc(Br)cc(S(=O)(=O)CCC(=O)N3CCN(c4ccccc4Cl)CC3)c21	-10%	-12%	4%	x	x
CCNc1ncc2nc(-c3ccc(F)cc3)c(=O)n(C[C@H]3CCCO3)c2n1	x	x	x	28%	0
CCCCOC(=O)c1ccc(NC(=O)/C(C#N)=C/c2ccc(-c3ccccc3)o2)cc1	-23%	-16%	-8%	x	x
CC[C@H](C)[C@H](N)C(=O)N[C@H]1CCC(=O)NCC(C(=O)N[C@@H](Cc2ccc(O)cc2)C(=O)N[C@@H](CCCNC(=N)N)C(=O)N[C@@H](CC(C)C)C(=O)N[C@@H](CCCNC(=N)N)C(=O)N[C@@H](Cc2ccc(O)cc2)C(N)=O)NC(=O)[C@@H]2CCCN2C(=O)[C@@H](NC(=O)[C@@H](N)[C@@H](C)CC)CCC(=O)NCC(C(=O)N[C@@H](Cc2ccc(O)cc2)C(=O)N[C@@H](CCCNC(=N)N)C(=O)N[C@@H](CC(C)C)C(=O)N[C@@H](CCCNC(=N)N)C(=O)N[C@@H](Cc2ccc(O)cc2)C(N)=O)NC(=O)[C@@H]2CCCN2C1=O (stereo partly drawn)	x	x	x	7%	1
O=C(O)C(=O)/C(=C\c1ccccc1)c1ccc2ccccc2n1	-12%	u	-3%	-1%	1
COc1ccc(-c2ccc(CCC(=O)O)o2)cc1	-13%	u	-3%	14µM*	4
CN1C=CC2=C(C#N)C(N)C(C#N)(C#N)[C@H](c3ccccc3)[C@H]2C1 (stereo partly drawn)	-18%	u	u	0%	-30*
Cc1ccc2nc(-c3ccc(NS(=O)(=O)c4ccc(F)c(F)c4)cc3)sc2c1	10µM*[quencher]	u	u	-4%	1
CCc1nnc(NC(=O)CSc2sc3c(O)cc(=O)[nH]c3c2C#N)s1	x	x	x	79µM*	-2
O=C(c1csnn1)N1CCC2(CCCN(c3ccncc3)C2)CC1	x	x	x	13%	4
Cc1cc(NC(=O)C2CCCN(S(=O)(=O)c3cn(C)cn3)C2)ccc1Br (stereo not drawn)	-2%	1%	7%	x	x
CN1/C(=C/C(=O)c2nc(S(C)(=O)=O)ncc2Cl)C(C)(C)c2ccccc21	-3%	5µM*	15%	-9%	2
COc1cc2nc(-c3ccc(Br)o3)oc(=O)c2cc1OC	-17%	u	-6%	u	-40*
Cn1cccc1CC(=O)N/N=C/C=C/c1ccco1	-11%	-10%	-2%	14µM*	-10
CCCCCCCCCCCCCCCCCCCCCC(=O)Nc1ccn([C@@H]2O[C@H](CO)[C@@H](O)[C@@H]2O)c(=O)n1	x	x	x	12%	x
Oc1c(C(c2ccco2)N2CCOCC2)sc2ncnn12 (stereo not drawn)	-15%	u	-11%	40µM*	-8
O=C(NNC(=S)Nc1ccccc1)Nc1ccccc1	-7%	-12%	-9%	7.1µM*	2
CC(=O)NC(c1ccc2ccccc2c1)c1ccc2cccnc2c1O (stereo not drawn)	x	x	x	-13%	0
C=CC[n+]1c(-c2ccc(C)cc2)csc1Nc1ccc(NC(C)=O)cc1	u	-17%	9%	8%	2
O=S(=O)(Nc1ccc(O)c(NS(=O)(=O)c2ccccc2)c1)c1ccccc1	x	x	x	40µM*	x
O=C(NCCOCCn1c(=O)oc2ccccc21)Nc1ccc(Cl)cc1	-24%	1%	-10%	x	x
NS(=O)(=O)c1ccc(Nc2nc3ccccc3nc2NS(=O)(=O)c2cccc([N+](=O)[O-])c2)cc1	u	11µM*	8%	24%	3
CC(C)=NNc1nc(-c2ccc([N+](=O)[O-])cc2)cs1	-29%	8.9µM*	10%	-22%	-1
COc1cccc(C2=Nn3c(nnc3-c3ccccc3C)SC2)c1	x	x	x	63µM*	-32*
